Tests used:
Assay in all cases: DAPPL (digital affinity profiling via proximity ligation, sequencing); 10 mM Tris-HCl pH 7.5, 50 mM NaCl, 1 mM DTT, 4% glycerol, room temperature, 30 min; GST-TFs on glutathione beads, 16-mer random dsDNA library, 0.1% formaldehyde crosslink after washing; high values mean tight binding
Conditions in all cases: protein: recombinant; tags: N-terminal GST; dsDNA, one strand shown
ELK1 = molecular target: T1, ELK1 (Homo sapiens, UniProt P19419 1-428)
T1 sequence: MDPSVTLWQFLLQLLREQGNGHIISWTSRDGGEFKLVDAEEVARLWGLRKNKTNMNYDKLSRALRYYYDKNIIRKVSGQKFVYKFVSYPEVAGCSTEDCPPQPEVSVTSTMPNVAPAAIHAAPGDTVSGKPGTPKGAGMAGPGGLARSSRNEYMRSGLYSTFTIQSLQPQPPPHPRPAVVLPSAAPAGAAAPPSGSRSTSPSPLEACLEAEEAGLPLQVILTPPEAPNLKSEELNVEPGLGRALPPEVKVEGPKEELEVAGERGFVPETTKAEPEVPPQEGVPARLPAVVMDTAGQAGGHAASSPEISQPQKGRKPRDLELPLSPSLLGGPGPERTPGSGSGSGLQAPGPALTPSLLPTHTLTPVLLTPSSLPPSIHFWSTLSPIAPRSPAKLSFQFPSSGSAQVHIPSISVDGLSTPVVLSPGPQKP
How it was run: (§1)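 A tag-only sample was pooled with DNA-barcoded human transcription factors that had been expressed in yeast as GST fusions and captured on glutathione beads. The pools were incubated for 30 min at room temperature with 200 nmole of a random double-stranded 16-mer DNA library in Tris/NaCl/DTT/glycerol buffer, then washed, crosslinked with 0.1% formaldehyde, proximity-ligated (BsaI/T4 ligase, 1 h, 37 °C), PCR-amplified and sequenced on an Illumina NextSeq500. Binding signal is each hexamer's read frequency for a factor divided by its frequency for the tag-only sample.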

GABPA = molecular target: T2, GABPA (Homo sapiens, UniProt Q06546 1-454)
T2 sequence: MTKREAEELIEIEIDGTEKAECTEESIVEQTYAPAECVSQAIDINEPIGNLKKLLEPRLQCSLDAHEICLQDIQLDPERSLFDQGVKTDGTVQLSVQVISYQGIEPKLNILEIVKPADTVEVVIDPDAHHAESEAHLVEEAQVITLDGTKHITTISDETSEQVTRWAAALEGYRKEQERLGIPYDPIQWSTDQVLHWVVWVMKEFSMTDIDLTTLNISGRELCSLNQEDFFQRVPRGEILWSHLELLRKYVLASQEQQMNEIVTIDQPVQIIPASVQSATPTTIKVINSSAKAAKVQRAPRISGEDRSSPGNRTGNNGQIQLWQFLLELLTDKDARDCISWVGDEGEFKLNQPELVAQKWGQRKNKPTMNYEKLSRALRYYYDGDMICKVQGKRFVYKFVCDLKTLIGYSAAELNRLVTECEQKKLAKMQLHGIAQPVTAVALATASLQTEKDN
How it was run: as §1

ELF1 = ELF1 (Homo sapiens, UniProt P32519 1-619)
Chain of ELF1 (P32519 whole entry): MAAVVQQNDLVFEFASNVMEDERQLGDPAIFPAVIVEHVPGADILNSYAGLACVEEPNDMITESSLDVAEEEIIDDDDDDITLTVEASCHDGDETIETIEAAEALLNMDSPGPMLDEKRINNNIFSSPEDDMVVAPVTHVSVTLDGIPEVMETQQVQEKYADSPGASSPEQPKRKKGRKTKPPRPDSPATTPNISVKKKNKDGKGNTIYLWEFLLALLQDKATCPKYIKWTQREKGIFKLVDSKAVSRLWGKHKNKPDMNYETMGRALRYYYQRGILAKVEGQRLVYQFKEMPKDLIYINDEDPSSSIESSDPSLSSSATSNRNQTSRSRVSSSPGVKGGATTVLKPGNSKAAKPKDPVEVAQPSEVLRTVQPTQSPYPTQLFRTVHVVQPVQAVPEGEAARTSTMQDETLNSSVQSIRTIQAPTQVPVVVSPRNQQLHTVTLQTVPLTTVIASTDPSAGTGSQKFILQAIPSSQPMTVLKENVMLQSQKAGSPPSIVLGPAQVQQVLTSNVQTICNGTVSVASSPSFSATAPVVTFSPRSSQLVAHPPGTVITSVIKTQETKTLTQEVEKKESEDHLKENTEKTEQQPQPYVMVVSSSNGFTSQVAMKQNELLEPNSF
How it was run: as §1

SPIB = SPIB (Homo sapiens, UniProt Q01892 1-262)
Chain of SPIB (Q01892 whole entry): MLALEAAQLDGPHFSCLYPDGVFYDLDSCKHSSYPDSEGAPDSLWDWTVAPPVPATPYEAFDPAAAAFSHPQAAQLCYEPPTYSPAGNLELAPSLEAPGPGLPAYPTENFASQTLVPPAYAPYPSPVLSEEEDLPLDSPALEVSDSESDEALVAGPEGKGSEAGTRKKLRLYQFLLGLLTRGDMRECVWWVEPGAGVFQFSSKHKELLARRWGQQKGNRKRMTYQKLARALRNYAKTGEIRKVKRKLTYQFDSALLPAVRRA
How it was run: as §1

FEV = molecular target: T3, FEV (Homo sapiens, UniProt Q99581 1-238)
T3 sequence: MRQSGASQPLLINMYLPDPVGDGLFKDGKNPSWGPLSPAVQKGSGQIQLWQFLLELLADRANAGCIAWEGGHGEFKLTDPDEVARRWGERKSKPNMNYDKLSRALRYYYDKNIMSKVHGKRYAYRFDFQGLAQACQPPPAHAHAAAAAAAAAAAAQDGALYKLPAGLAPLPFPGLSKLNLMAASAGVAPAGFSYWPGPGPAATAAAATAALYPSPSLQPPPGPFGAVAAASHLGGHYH
How it was run: as §1

ETV5 = ETV5 (Homo sapiens, UniProt P41161 1-510)
Chain of ETV5 (P41161 whole entry): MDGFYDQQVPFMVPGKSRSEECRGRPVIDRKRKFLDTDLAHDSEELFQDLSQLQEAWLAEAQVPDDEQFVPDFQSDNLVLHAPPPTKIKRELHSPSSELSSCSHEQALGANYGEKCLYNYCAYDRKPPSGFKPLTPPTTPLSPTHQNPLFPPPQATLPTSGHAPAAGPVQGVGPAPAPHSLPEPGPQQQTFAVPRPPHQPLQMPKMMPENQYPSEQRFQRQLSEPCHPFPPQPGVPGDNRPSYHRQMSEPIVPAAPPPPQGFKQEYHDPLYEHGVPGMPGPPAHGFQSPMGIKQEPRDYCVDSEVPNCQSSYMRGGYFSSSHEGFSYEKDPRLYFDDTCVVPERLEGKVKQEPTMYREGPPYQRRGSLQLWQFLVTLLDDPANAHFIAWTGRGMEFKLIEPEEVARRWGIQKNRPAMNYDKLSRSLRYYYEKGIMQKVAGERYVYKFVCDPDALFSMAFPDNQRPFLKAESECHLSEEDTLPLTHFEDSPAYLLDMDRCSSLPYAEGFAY
How it was run: as §1

ELF4 = ELF4 (Homo sapiens, UniProt Q99607 1-663)
Chain of ELF4 (Q99607 whole entry): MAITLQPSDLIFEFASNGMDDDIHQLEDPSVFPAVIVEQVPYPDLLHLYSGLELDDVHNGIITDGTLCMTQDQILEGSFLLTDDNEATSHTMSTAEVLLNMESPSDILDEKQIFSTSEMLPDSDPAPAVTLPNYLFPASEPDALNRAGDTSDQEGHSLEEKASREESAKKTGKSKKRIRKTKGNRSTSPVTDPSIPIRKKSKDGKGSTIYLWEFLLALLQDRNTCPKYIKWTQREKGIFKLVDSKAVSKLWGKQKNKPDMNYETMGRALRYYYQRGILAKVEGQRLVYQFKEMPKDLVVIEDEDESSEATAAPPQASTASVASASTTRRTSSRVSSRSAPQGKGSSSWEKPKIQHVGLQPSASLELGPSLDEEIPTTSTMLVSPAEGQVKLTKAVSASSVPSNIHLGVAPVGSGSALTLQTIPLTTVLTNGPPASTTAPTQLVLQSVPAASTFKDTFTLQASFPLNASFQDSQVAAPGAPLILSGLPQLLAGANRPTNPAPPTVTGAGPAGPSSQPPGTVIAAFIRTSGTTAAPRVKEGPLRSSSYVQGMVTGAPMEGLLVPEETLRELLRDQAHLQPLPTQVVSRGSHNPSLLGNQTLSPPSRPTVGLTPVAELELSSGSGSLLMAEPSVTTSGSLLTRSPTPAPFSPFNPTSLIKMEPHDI
How it was run: as §1

ELK4 = molecular target: T4, ELK4 (Homo sapiens, UniProt P28324-2 1-405)
T4 sequence: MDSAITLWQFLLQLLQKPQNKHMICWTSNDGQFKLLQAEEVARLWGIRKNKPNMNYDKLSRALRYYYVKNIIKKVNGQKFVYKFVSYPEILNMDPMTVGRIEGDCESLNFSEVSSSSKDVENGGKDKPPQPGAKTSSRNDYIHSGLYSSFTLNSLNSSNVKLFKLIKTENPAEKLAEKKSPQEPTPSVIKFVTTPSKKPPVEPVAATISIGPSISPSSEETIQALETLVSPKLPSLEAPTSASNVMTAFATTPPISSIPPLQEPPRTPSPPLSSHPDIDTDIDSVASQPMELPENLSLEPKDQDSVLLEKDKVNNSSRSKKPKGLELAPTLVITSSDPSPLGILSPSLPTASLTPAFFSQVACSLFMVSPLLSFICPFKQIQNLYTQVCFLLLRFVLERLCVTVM
How it was run: as §1

ETV1 = ETV1 (Homo sapiens, UniProt P50549 1-477)
Chain of ETV1 (P50549 whole entry): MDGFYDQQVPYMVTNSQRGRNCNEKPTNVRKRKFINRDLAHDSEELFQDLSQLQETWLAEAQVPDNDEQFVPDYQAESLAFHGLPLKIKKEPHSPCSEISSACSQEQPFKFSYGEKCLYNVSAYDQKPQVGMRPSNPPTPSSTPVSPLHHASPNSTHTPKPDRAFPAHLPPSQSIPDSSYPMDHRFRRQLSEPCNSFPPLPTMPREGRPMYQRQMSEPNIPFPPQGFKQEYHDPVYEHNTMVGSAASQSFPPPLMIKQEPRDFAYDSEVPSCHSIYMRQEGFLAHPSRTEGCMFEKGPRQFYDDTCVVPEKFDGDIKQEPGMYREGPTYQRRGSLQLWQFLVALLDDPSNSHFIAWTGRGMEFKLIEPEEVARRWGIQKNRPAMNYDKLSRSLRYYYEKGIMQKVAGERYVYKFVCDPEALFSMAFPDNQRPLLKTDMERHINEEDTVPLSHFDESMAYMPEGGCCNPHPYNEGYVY
How it was run: as §1

ERF = molecular target: T5, ERF (Homo sapiens, UniProt P50548 1-548)
T5 sequence: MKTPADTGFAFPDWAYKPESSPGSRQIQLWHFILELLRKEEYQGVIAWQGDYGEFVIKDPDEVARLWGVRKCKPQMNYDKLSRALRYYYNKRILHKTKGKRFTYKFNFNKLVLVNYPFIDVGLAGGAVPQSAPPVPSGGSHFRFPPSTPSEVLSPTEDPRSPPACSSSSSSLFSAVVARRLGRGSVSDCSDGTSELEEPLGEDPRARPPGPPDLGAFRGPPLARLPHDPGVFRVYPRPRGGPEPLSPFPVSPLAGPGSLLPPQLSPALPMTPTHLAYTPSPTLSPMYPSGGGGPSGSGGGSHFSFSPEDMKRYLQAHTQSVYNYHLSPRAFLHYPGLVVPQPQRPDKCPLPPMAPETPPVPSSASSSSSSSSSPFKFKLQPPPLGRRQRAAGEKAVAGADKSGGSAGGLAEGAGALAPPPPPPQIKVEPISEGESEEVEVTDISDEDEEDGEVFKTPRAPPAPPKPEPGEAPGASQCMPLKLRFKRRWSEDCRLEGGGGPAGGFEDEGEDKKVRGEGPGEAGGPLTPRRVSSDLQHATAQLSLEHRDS
How it was run: as §1

ETV3L = molecular target: T6, ETV3L (Homo sapiens, UniProt Q6ZN32 1-361)
T6 sequence: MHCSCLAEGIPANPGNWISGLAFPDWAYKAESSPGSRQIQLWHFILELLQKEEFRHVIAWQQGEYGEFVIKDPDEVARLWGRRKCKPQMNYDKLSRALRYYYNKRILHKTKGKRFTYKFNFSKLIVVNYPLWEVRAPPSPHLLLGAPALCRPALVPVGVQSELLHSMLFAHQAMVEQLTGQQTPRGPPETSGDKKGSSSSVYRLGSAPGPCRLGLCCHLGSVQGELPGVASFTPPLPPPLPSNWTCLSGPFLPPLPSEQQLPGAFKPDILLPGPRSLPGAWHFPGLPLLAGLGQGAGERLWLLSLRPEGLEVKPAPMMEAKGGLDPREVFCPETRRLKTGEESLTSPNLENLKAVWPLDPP
How it was run: as §1

ETV7 = molecular target: T7, ETV7 (Homo sapiens, UniProt Q9Y603 1-341)
T7 sequence: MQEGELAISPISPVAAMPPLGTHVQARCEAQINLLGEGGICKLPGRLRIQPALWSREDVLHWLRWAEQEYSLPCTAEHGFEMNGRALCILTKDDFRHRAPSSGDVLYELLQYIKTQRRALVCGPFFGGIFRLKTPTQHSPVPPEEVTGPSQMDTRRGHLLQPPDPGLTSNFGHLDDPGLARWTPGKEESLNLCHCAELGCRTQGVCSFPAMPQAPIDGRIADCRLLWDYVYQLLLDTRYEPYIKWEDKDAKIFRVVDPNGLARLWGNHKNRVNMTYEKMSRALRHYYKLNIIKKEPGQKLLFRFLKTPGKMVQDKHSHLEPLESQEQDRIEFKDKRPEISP
How it was run: as §1

CAGCCT
binding signal (ELK1): 1.11 fold enrichment (6-mer frequency, TF over GST control) | binding signal (GABPA): 1.09 fold enrichment (6-mer frequency, TF over GST control) | binding signal (ELF1): 1.06 fold enrichment (6-mer frequency, TF over GST control) | binding signal (SPIB): 1.09 fold enrichment (6-mer frequency, TF over GST control) | binding signal (FEV): 1.02 fold enrichment (6-mer frequency, TF over GST control) | binding signal (ETV5): 1.04 fold enrichment (6-mer frequency, TF over GST control) | binding signal (ELF4): 1.12 fold enrichment (6-mer frequency, TF over GST control) | binding signal (ELK4): 1.01 fold enrichment (6-mer frequency, TF over GST control) | binding signal (ETV1): 1.02 fold enrichment (6-mer frequency, TF over GST control) | binding signal (ERF): 1.1 fold enrichment (6-mer frequency, TF over GST control) | binding signal (ETV3L): 1.02 fold enrichment (6-mer frequency, TF over GST control) | binding signal (ETV7): 1.13 fold enrichment (6-mer frequency, TF over GST control)
